# Measurements taken from paper PMC11062922 (Nature Chemical Biology, 2023).
# Like-named read-outs stand apart in the source and are kept apart here.
# What was measured:
# NTRK1 = settings: read-out: apparent Kd, n = 1
# NUAK2 = settings: read-out: apparent Kd, n = 1
# [1] = compound concentrations:100 nM and 1000 nM (sheet 'Lestaurtinib' of Supplementary Table 1),run:Lestaurtinib_02765_R2,Plate:MR026
# [2] = compound concentrations:100 nM and 1000 nM (sheet 'Lestaurtinib' of Supplementary Table 1),run:Lestaurtinib_02766_R2,Plate:MR027
# [3] = compound concentrations:100 nM and 1000 nM (sheet 'Lestaurtinib' of Supplementary Table 1),run:Lestaurtinib_02768_R1,Plate:MR028
# [4] = compound concentrations:100 nM and 1000 nM (sheet 'Lestaurtinib' of Supplementary Table 1),run:Lestaurtinib_02768_R2,Plate:MR028
# [5] = compound concentrations:100 nM and 1000 nM (sheet 'Lestaurtinib' of Supplementary Table 1),run:Lestaurtinib_02795_R1,Plate:MR022
# [6] = compound concentrations:100 nM and 1000 nM (sheet 'Lestaurtinib' of Supplementary Table 1),run:Lestaurtinib_02795_R2,Plate:MR022
# [7] = compound concentrations:100 nM and 1000 nM (sheet 'Lestaurtinib' of Supplementary Table 1),run:Lestaurtinib_02802_R3,Plate:MR029
# [8] = compound concentrations:100 nM and 1000 nM (sheet 'Lestaurtinib' of Supplementary Table 1),run:Lestaurtinib_02896_R2,Plate:MR030
substance,measurement,setting,value
Lestaurtinib,potency estimated from few doses,"NTRK1; compound concentrations:100 nM and 1000 nM (sheet 'Lestaurtinib' of Supplementary Table 1),run:Lestaurtinib_02748_R2,Plate:MR024",951 nM
same,potency estimated from few doses,"NTRK1; compound concentrations:100 nM and 1000 nM (sheet 'Lestaurtinib' of Supplementary Table 1),run:Lestaurtinib_02752_R1,Plate:MR025",2130 nM
same,potency estimated from few doses,NTRK1; [1],528 nM
same,potency estimated from few doses,NTRK1; [2],1650 nM
same,potency estimated from few doses,"NTRK1; compound concentrations:100 nM and 1000 nM (sheet 'Lestaurtinib' of Supplementary Table 1),run:Lestaurtinib_02766_R3,Plate:MR027",1440 nM
same,potency estimated from few doses,NTRK1; [3],628 nM
same,potency estimated from few doses,NTRK1; [4],897 nM
same,potency estimated from few doses,NTRK1; [5],852 nM
same,potency estimated from few doses,NTRK1; [6],1240 nM
same,potency estimated from few doses,"NTRK1; compound concentrations:100 nM and 1000 nM (sheet 'Lestaurtinib' of Supplementary Table 1),run:Lestaurtinib_02802_R1,Plate:MR029",896 nM
same,potency estimated from few doses,NTRK1; [7],943 nM
same,potency estimated from few doses,NTRK1; [8],935 nM
same,potency estimated from few doses,"NTRK1; compound concentrations:100 nM and 1000 nM (sheet 'Lestaurtinib' of Supplementary Table 1),run:Lestaurtinib_03172_R1,Plate:MR031",1440 nM
same,potency estimated from few doses,"NTRK1; compound concentrations:100 nM and 1000 nM (sheet 'Lestaurtinib' of Supplementary Table 1),run:Lestaurtinib_03172_R2,Plate:MR031",662 nM
same,potency estimated from few doses,"NTRK1; compound concentrations:100 nM and 1000 nM (sheet 'Lestaurtinib' of Supplementary Table 1),run:Lestaurtinib_03260_R1,Plate:MR033",898 nM
same,potency estimated from few doses,"NTRK1; compound concentrations:100 nM and 1000 nM (sheet 'Lestaurtinib' of Supplementary Table 1),run:Lestaurtinib_03260_R2,Plate:MR033",635 nM
same,potency estimated from few doses,"NUAK2; compound concentrations:100 nM and 1000 nM (sheet 'Lestaurtinib' of Supplementary Table 1),run:Lestaurtinib_02339_R1,Plate:MR001",489 nM
same,potency estimated from few doses,"NUAK2; compound concentrations:100 nM and 1000 nM (sheet 'Lestaurtinib' of Supplementary Table 1),run:Lestaurtinib_02339_R2,Plate:MR001",23.7 nM
same,potency estimated from few doses,"NUAK2; compound concentrations:100 nM and 1000 nM (sheet 'Lestaurtinib' of Supplementary Table 1),run:Lestaurtinib_02339_R3,Plate:MR001",373 nM
same,potency estimated from few doses,"NUAK2; compound concentrations:100 nM and 1000 nM (sheet 'Lestaurtinib' of Supplementary Table 1),run:Lestaurtinib_02364_R3,Plate:MR002",260 nM
same,potency estimated from few doses,"NUAK2; compound concentrations:100 nM and 1000 nM (sheet 'Lestaurtinib' of Supplementary Table 1),run:Lestaurtinib_02367_R1,Plate:MR003",873 nM
same,potency estimated from few doses,"NUAK2; compound concentrations:100 nM and 1000 nM (sheet 'Lestaurtinib' of Supplementary Table 1),run:Lestaurtinib_02367_R2,Plate:MR003",382 nM
same,potency estimated from few doses,"NUAK2; compound concentrations:100 nM and 1000 nM (sheet 'Lestaurtinib' of Supplementary Table 1),run:Lestaurtinib_02381_R1,Plate:MR004",394 nM
same,potency estimated from few doses,"NUAK2; compound concentrations:100 nM and 1000 nM (sheet 'Lestaurtinib' of Supplementary Table 1),run:Lestaurtinib_02381_R2,Plate:MR004",113 nM
same,potency estimated from few doses,"NUAK2; compound concentrations:100 nM and 1000 nM (sheet 'Lestaurtinib' of Supplementary Table 1),run:Lestaurtinib_02407_R2,Plate:MR005",70.6 nM
same,potency estimated from few doses,"NUAK2; compound concentrations:100 nM and 1000 nM (sheet 'Lestaurtinib' of Supplementary Table 1),run:Lestaurtinib_02422_R1,Plate:MR006",77.8 nM
same,potency estimated from few doses,"NUAK2; compound concentrations:100 nM and 1000 nM (sheet 'Lestaurtinib' of Supplementary Table 1),run:Lestaurtinib_02422_R2,Plate:MR006",44.9 nM
same,potency estimated from few doses,"NUAK2; compound concentrations:100 nM and 1000 nM (sheet 'Lestaurtinib' of Supplementary Table 1),run:Lestaurtinib_02437_R1,Plate:MR007",140 nM
same,potency estimated from few doses,"NUAK2; compound concentrations:100 nM and 1000 nM (sheet 'Lestaurtinib' of Supplementary Table 1),run:Lestaurtinib_02438_R1,Plate:MR008",22.1 nM
same,potency estimated from few doses,"NUAK2; compound concentrations:100 nM and 1000 nM (sheet 'Lestaurtinib' of Supplementary Table 1),run:Lestaurtinib_02443_R1,Plate:MR009",70 nM
same,potency estimated from few doses,"NUAK2; compound concentrations:100 nM and 1000 nM (sheet 'Lestaurtinib' of Supplementary Table 1),run:Lestaurtinib_02443_R2,Plate:MR009",75.5 nM
same,potency estimated from few doses,"NUAK2; compound concentrations:100 nM and 1000 nM (sheet 'Lestaurtinib' of Supplementary Table 1),run:Lestaurtinib_02443_R3,Plate:MR009",696 nM
same,potency estimated from few doses,"NUAK2; compound concentrations:100 nM and 1000 nM (sheet 'Lestaurtinib' of Supplementary Table 1),run:Lestaurtinib_02473_R2,Plate:MR010",100 nM
same,potency estimated from few doses,"NUAK2; compound concentrations:100 nM and 1000 nM (sheet 'Lestaurtinib' of Supplementary Table 1),run:Lestaurtinib_02473_R3,Plate:MR010",53.1 nM
same,potency estimated from few doses,"NUAK2; compound concentrations:100 nM and 1000 nM (sheet 'Lestaurtinib' of Supplementary Table 1),run:Lestaurtinib_02482_R1,Plate:MR011",165 nM
same,potency estimated from few doses,"NUAK2; compound concentrations:100 nM and 1000 nM (sheet 'Lestaurtinib' of Supplementary Table 1),run:Lestaurtinib_02482_R2,Plate:MR011",98 nM
same,potency estimated from few doses,"NUAK2; compound concentrations:100 nM and 1000 nM (sheet 'Lestaurtinib' of Supplementary Table 1),run:Lestaurtinib_02482_R3,Plate:MR011",133 nM
same,potency estimated from few doses,"NUAK2; compound concentrations:100 nM and 1000 nM (sheet 'Lestaurtinib' of Supplementary Table 1),run:Lestaurtinib_02487_R1,Plate:MR012",87.5 nM
same,potency estimated from few doses,"NUAK2; compound concentrations:100 nM and 1000 nM (sheet 'Lestaurtinib' of Supplementary Table 1),run:Lestaurtinib_02487_R2,Plate:MR012",208 nM
same,potency estimated from few doses,"NUAK2; compound concentrations:100 nM and 1000 nM (sheet 'Lestaurtinib' of Supplementary Table 1),run:Lestaurtinib_02487_R3,Plate:MR012",85.6 nM
same,potency estimated from few doses,"NUAK2; compound concentrations:100 nM and 1000 nM (sheet 'Lestaurtinib' of Supplementary Table 1),run:Lestaurtinib_02496_R1,Plate:MR013",931 nM
same,potency estimated from few doses,"NUAK2; compound concentrations:100 nM and 1000 nM (sheet 'Lestaurtinib' of Supplementary Table 1),run:Lestaurtinib_02496_R3,Plate:MR013",50.7 nM
same,potency estimated from few doses,"NUAK2; compound concentrations:100 nM and 1000 nM (sheet 'Lestaurtinib' of Supplementary Table 1),run:Lestaurtinib_02566_R3,Plate:MR014",517 nM
same,potency estimated from few doses,"NUAK2; compound concentrations:100 nM and 1000 nM (sheet 'Lestaurtinib' of Supplementary Table 1),run:Lestaurtinib_02572_R1,Plate:MR015",368 nM
same,potency estimated from few doses,"NUAK2; compound concentrations:100 nM and 1000 nM (sheet 'Lestaurtinib' of Supplementary Table 1),run:Lestaurtinib_02572_R2,Plate:MR015",96.7 nM
same,potency estimated from few doses,"NUAK2; compound concentrations:100 nM and 1000 nM (sheet 'Lestaurtinib' of Supplementary Table 1),run:Lestaurtinib_02584_R1,Plate:MR017",207 nM
same,potency estimated from few doses,"NUAK2; compound concentrations:100 nM and 1000 nM (sheet 'Lestaurtinib' of Supplementary Table 1),run:Lestaurtinib_02584_R3,Plate:MR017",259 nM
same,potency estimated from few doses,"NUAK2; compound concentrations:100 nM and 1000 nM (sheet 'Lestaurtinib' of Supplementary Table 1),run:Lestaurtinib_02601_R3,Plate:MR018",396 nM
same,potency estimated from few doses,"NUAK2; compound concentrations:100 nM and 1000 nM (sheet 'Lestaurtinib' of Supplementary Table 1),run:Lestaurtinib_02606_R1,Plate:MR019",140 nM
same,potency estimated from few doses,"NUAK2; compound concentrations:100 nM and 1000 nM (sheet 'Lestaurtinib' of Supplementary Table 1),run:Lestaurtinib_02606_R2,Plate:MR019",121 nM
same,potency estimated from few doses,"NUAK2; compound concentrations:100 nM and 1000 nM (sheet 'Lestaurtinib' of Supplementary Table 1),run:Lestaurtinib_02606_R3,Plate:MR019",154 nM
same,potency estimated from few doses,"NUAK2; compound concentrations:100 nM and 1000 nM (sheet 'Lestaurtinib' of Supplementary Table 1),run:Lestaurtinib_02624_R1,Plate:MR020",92.2 nM
same,potency estimated from few doses,"NUAK2; compound concentrations:100 nM and 1000 nM (sheet 'Lestaurtinib' of Supplementary Table 1),run:Lestaurtinib_02624_R2,Plate:MR020",93.3 nM
same,potency estimated from few doses,"NUAK2; compound concentrations:100 nM and 1000 nM (sheet 'Lestaurtinib' of Supplementary Table 1),run:Lestaurtinib_02624_R3,Plate:MR020",72.9 nM
same,potency estimated from few doses,"NUAK2; compound concentrations:100 nM and 1000 nM (sheet 'Lestaurtinib' of Supplementary Table 1),run:Lestaurtinib_02741_R1,Plate:MR023",140 nM
same,potency estimated from few doses,"NUAK2; compound concentrations:100 nM and 1000 nM (sheet 'Lestaurtinib' of Supplementary Table 1),run:Lestaurtinib_02741_R2,Plate:MR023",124 nM
same,potency estimated from few doses,"NUAK2; compound concentrations:100 nM and 1000 nM (sheet 'Lestaurtinib' of Supplementary Table 1),run:Lestaurtinib_02741_R3,Plate:MR023",115 nM
same,potency estimated from few doses,"NUAK2; compound concentrations:100 nM and 1000 nM (sheet 'Lestaurtinib' of Supplementary Table 1),run:Lestaurtinib_02748_R3,Plate:MR024",59.8 nM
same,potency estimated from few doses,"NUAK2; compound concentrations:100 nM and 1000 nM (sheet 'Lestaurtinib' of Supplementary Table 1),run:Lestaurtinib_02752_R2,Plate:MR025",68.5 nM
same,potency estimated from few doses,"NUAK2; compound concentrations:100 nM and 1000 nM (sheet 'Lestaurtinib' of Supplementary Table 1),run:Lestaurtinib_02765_R1,Plate:MR026",298 nM
same,potency estimated from few doses,NUAK2; [1],316 nM
same,potency estimated from few doses,"NUAK2; compound concentrations:100 nM and 1000 nM (sheet 'Lestaurtinib' of Supplementary Table 1),run:Lestaurtinib_02765_R3,Plate:MR026",88.4 nM
same,potency estimated from few doses,NUAK2; [2],58.5 nM
same,potency estimated from few doses,NUAK2; [3],89.9 nM
same,potency estimated from few doses,NUAK2; [4],66.1 nM
same,potency estimated from few doses,"NUAK2; compound concentrations:100 nM and 1000 nM (sheet 'Lestaurtinib' of Supplementary Table 1),run:Lestaurtinib_02768_R3,Plate:MR028",146 nM
same,potency estimated from few doses,NUAK2; [5],93.4 nM
same,potency estimated from few doses,NUAK2; [6],95.4 nM
same,potency estimated from few doses,"NUAK2; compound concentrations:100 nM and 1000 nM (sheet 'Lestaurtinib' of Supplementary Table 1),run:Lestaurtinib_02795_R3,Plate:MR022",154 nM
same,potency estimated from few doses,"NUAK2; compound concentrations:100 nM and 1000 nM (sheet 'Lestaurtinib' of Supplementary Table 1),run:Lestaurtinib_02802_R2,Plate:MR029",79.5 nM
same,potency estimated from few doses,NUAK2; [7],69.5 nM
same,potency estimated from few doses,"NUAK2; compound concentrations:100 nM and 1000 nM (sheet 'Lestaurtinib' of Supplementary Table 1),run:Lestaurtinib_02896_R1,Plate:MR030",90.1 nM
same,potency estimated from few doses,NUAK2; [8],130 nM
